Structures can show the parent of a compound that is named as a salt. ± gives the standard deviation.

Data on 18 compounds can be found in the supplement of paper PMC4709259.

The test system of assay [1] is Jurkat. Kind of assay: mean cell size (FSC-A) relative to DMSO control (fraction of control); higher = larger cells. Conditions: 48 h. Put shortly: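 Jurkat cells seeded at 600 cells/µl were incubated 1 h, then exposed for 48h to the Enzo Screen-Well FDA Approved Drug Library v2.0 at 25µM in 0.9% (v/v) final DMSO. Drugs that cut counts below 20% of controls were diluted 10-fold and retested, down to 25nM. Cell count and mean cell size (forward scatter area) were read on an Accuri C6 flow cytometer, relative to solvent-only controls. Plates held 6-12 controls; values are means of 3 biological replicates.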

Assay [2] concerns Jurkat. Description: cell count relative to DMSO control (fraction of control); higher = more cells (less growth inhibition). The following applies: 48 h.

In the case of `COc1cccc2c1C(=O)c1c(O)c3c(c(O)c1C2=O)C[C@@](O)(C(C)=O)C[C@@H]3O[C@H]1C[C@H](N)[C@H](O)[C@H](C)O1` [Daunorubicin·HCl] (concentration: 25 nM), the mean cell size in the assay on Jurkat [1] turned out to be 1.04 ± 0.037. In addition, the cell count in the assay on Jurkat [2] is 0.711 ± 0.11.

The compound `CC(O)(P(=O)(O)O)P(=O)(O)O` [Etidronate Disodium] (concentration: 25 µM) had a mean cell size with Jurkat [1] of 1 ± 0.052. This compound displayed a cell count in the assay with Jurkat [2] of 0.595 ± 0.17.

For the compound `CN(C)CCc1c[nH]c2ccc(Cn3cncn3)cc12` [Rizatriptan Benzoate] (concentration: 25 µM), the mean cell size in the assay on Jurkat [1] amounted to 1.02 ± 0.039. Moreover, in the assay on Jurkat [2], the cell count was 0.844 ± 0.01.

`CC1=C(/C=C/C(C)=C/C=C/C(C)=C\C(=O)O)C(C)(C)CCC1` [Isotretinoin (13-Cis-Retinoic Acid)] (concentration: 25 µM) gave a mean cell size in the assay with Jurkat [1] of 0.864 ± 0.03. In addition, in the assay on Jurkat [2], the cell count stood at 1.02 ± 0.11.

For the compound `CC1(C)S[C@@H]2[C@H](NC(=O)Cc3ccccc3)C(=O)N2[C@H]1C(=O)O` [Penicillin G Potassium (Benzylpenicillin)] (concentration: 25 µM), in the assay on Jurkat [1], the mean cell size was 0.948 ± 0.019. This compound also gave a cell count in the assay on Jurkat [2] of 0.934 ± 0.041.

In turn, `COC1=CC(=O)C[C@@H](C)[C@]12Oc1c(Cl)c(OC)cc(OC)c1C2=O` [Griseofulvin] (concentration: 2.5 µM) showed a mean cell size in the assay on Jurkat [1] of 0.975 ± 0.02. Further, in the assay on Jurkat [2], the cell count is 0.865 ± 0.099.

`NS(=O)(=O)c1cc2c(cc1Cl)N=CNS2(=O)=O` [Chlorothiazide] (concentration: 25 µM) showed a mean cell size in the assay with Jurkat [1] of 0.926 ± 0.011. In the assay on Jurkat [2], this compound registered a cell count of 1.16 ± 0.082.

As for `CC[C@H](C)C(=O)O[C@H]1C[C@@H](C)C=C2C=C[C@H](C)[C@H](CC[C@@H]3C[C@@H](O)CC(=O)O3)[C@H]21` [Lovastatin] (concentration: 25 µM), in the assay on Jurkat [1], the mean cell size was found to be 1.16 ± 0.046. In the assay on Jurkat [2], this compound had a cell count of 0.664 ± 0.15.

On to `CN1CCC[C@H]1c1cccnc1` [Nicotine] (concentration: 25 µM), for which the mean cell size with Jurkat [1] was found to be 0.936 ± 0.045. Also, the cell count in the assay on Jurkat [2] was 0.561 ± 0.18.

On to `CN1CC(=O)N2[C@H](c3ccc4c(c3)OCO4)c3[nH]c4ccccc4c3C[C@@H]2C1=O` [Tadalafil] (concentration: 25 µM), for which the mean cell size with Jurkat [1] worked out at 0.922 ± 0.05. In the assay with Jurkat [2], the cell count was determined as 0.413 ± 0.12.

`CC(C)Cc1ccc(C(C)C(=O)O)cc1` (stereo unspecified) [Ibuprofen] (concentration: 25 µM) returned a mean cell size in the assay on Jurkat [1] of 0.955 ± 0.011. Further, the cell count in the assay with Jurkat [2] is 0.765 ± 0.077.

Turning to `CC(S)C(=O)NCC(=O)O` (stereo unspecified) [Tiopronin] (concentration: 25 µM), in the assay on Jurkat [1], the mean cell size is 0.956 ± 0.016. For the same compound, the cell count with Jurkat [2] is 0.864 ± 0.17.

With `CC(C)Nc1cccnc1N1CCN(C(=O)c2cc3cc(NS(C)(=O)=O)ccc3[nH]2)CC1` [Delavirdine Mesylate] (concentration: 25 µM), the mean cell size in the assay on Jurkat [1] came out at 0.942 ± 0.036. This compound also yielded a cell count in the assay with Jurkat [2] of 0.887 ± 0.099.

The compound `COc1ccc(CCN(C)CCCC(C#N)(c2ccc(OC)c(OC)c2)C(C)C)cc1OC` (stereo unspecified) [Verapamil·HCl] (concentration: 25 µM) gave a mean cell size in the assay on Jurkat [1] of 0.939 ± 0.025. The compound further displayed a cell count with Jurkat [2] of 0.756 ± 0.042.

In turn, `CC(C)(C)NC[C@H](O)c1ccc(O)c(CO)c1` [Levalbuterol·HCl] (concentration: 25 µM) returned a mean cell size with Jurkat [1] of 0.929 ± 0.03. The same compound gave a cell count in the assay with Jurkat [2] of 1.14 ± 0.14.

The compound `CC(=O)O[C@]1(C(C)=O)CC[C@H]2[C@@H]3C[C@H](C)C4=CC(=O)CC[C@]4(C)[C@H]3CC[C@@]21C` [Medroxyprogesterone Acetate] (concentration: 25 µM) registered a mean cell size with Jurkat [1] of 0.956 ± 0.065. This compound had a cell count with Jurkat [2] of 0.352 ± 0.042.

Consider `C=C1/C(=C\C=C2/CCC[C@]3(C)[C@@H]([C@H](C)/C=C/[C@@H](O)C4CC4)CC[C@@H]23)C[C@@H](O)C[C@@H]1O` [Calcipotriene] (concentration: 25 µM), for which the mean cell size in the assay on Jurkat [1] was 0.933 ± 0.064. Besides, the cell count in the assay with Jurkat [2] amounted to 0.654 ± 0.08.

Regarding `Cc1ccc(NC(=O)c2ccc(CN3CCN(C)CC3)cc2)cc1Nc1nccc(-c2cccnc2)n1` [Imatinib Mesylate] (concentration: 25 µM), the mean cell size in the assay on Jurkat [1] stood at 0.968 ± 0.032. This compound gave a cell count in the assay with Jurkat [2] of 0.589 ± 0.07.
